LANA-H2A inh = blocks KSHV LANA binding to histone H2A/H2B | cell-free LANA-H2A/H2B peptide, fluorescence polarization | inhibition, % (test concentration not listed) | Q9QR71 | actives 0.6% (n = 320,000) | AID 2629; in the data active = inhibition mostly above about 10%, no sharp cut-off; inactive = mostly below about 6.7%
Keap1 Nrf2 FP = inhibitors of human Keap1-Nrf2 protein-protein interaction; inhibition, % at 9.4 µM; actives 0.15% (n = 340,000); AID 504523; Q14145; Keap1 Kelch-Nrf2 peptide fluorescence polarization, 1536-well; in the data active = inhibition above about 12%; inconclusive = no clear call, values can overlap the other calls; inactive = below about 7.3%;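 note: human Keap1 Kelch domain with fluorescein labeled Nrf2 9mer peptide probe; higher means more block of Keap1 binding to Nrf2 peptide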
RTF Ca sens act = increases calcium sensitivity of human cardiac regulated thin filaments; actives 0.24% (n = 340,000); activation, % at 7.2 µM; IANBD-labeled TnC RTF fluorescence at EC20 calcium; 0% EC20 calcium, 100% full calcium; P19429+P45379;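 active = activation above the mean over all tested compounds plus 3 SD, cut at about 30% in these data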;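 note: rise in fluorescence read as greater calcium sensitivity of cardiac thin filaments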
RTF Ca sens inh = cardiac RTF calcium desensitization. IANBD-labeled cardiac RTF, Ca2+ fluorescence. actives 0.12% (n = 340,000). inhibition, % at 7.15 µM. P19429+P45379;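 active = inhibition above the mean inhibition of all tested compounds plus 3 SD, cut at about 17% in these data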;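 note: assay run at fixed EC70 calcium of 1.6 mM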
LANA DNA inh = KSHV C-LANA DNA binding inhibition. MBP-C-LANA/FAM-LBS DNA binding, fluorescence polarization. inhibition, % at 9 µM. actives 0.078% (n = 340,000). AID 504423;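 active = highest replicate inhibition at or above 60% at 9 µM, even if other replicates fall short; inactive = all replicates below 60% inhibition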
Large screens that a line does not name were inactive; ! = not active in a repeat. A selection: hits, their analogues and other compounds. The true share with any hit is near 0.98%.

CC(C(=O)O/N=C(\N)c1cccnc1)c1ccc([N+](=O)[O-])cc1 (stereo not given)	none
Cc1ccc(CS(=O)(=O)Cc2ccc(C(=O)NC3CCCC3)o2)cc1	none
O=C1NC(=S)SC1=Cc1cccs1	none (no result: LANA-H2A inh)
COc1ccc(C(=O)Nc2c(N)nc(SCC(=O)c3ccccc3)[nH]c2=O)cc1	none
O=S(=O)(c1ccc(=S)[nH]c1)N1CCCCCC1	LANA-H2A inh 37.8
CCCCN(CCCC)c1nc2ccccc2nc1C(C#N)C(=O)NCCCOC (stereo not given)	LANA-H2A inh 27
O=C(CNC(=O)c1ccccc1F)NCc1ccccn1	none
COC(=O)C(CCSC)NC(=O)C(NC(=O)C1CCC(C)CC1)C(C)C (stereo not given)	none
CCn1cnc2cc(NCc3ccc(OC)cc3)ccc21	none
O=C(NCc1cccnc1)c1sc2ccccc2c1Cl	none
CC(N=C(NC#N)Nc1ccncc1)C(C)(C)C (stereo not given)	LANA-H2A inh 48!
COCCN(CCOC)S(=O)(=O)c1ccc(C(=O)Nc2nnc(C3CC3)o2)cc1	LANA-H2A inh active
COc1ccccc1N1CCN(C2CC(=O)N(c3ccccc3)C2=O)CC1 (stereo not given)	none
Cc1ccc(C(=O)CC2(O)C(=O)Nc3ccccc32)s1 (stereo not given)	none
CC(C)[C@H](NC(=O)[C@@H]1Cc2c([nH]c3ccccc23)C2c3ccccc3C(=O)N21)C(=O)NCC1CCCO1 (stereo not given in full)	none
CCC(=O)N/N=C/c1ccc(-c2ccc([N+](=O)[O-])cc2)o1	none
CC(C(=O)Nc1ccccc1)N1CCN(C(=O)c2ccco2)CC1 (stereo not given)	LANA-H2A inh 68.1
CCN(CC)c1ccc2cc(C=O)c(=O)oc2c1	RTF Ca sens act 424.9
Cc1ccc(N=Nc2[nH]c3ccccc3c2O)cc1	RTF Ca sens act 36
O=C(CCCN1C(=O)/C(=C/c2cccc(Br)c2)SC1=S)Nc1cccnc1	none (no result: RTF Ca sens act, RTF Ca sens inh)
NC(=O)c1c(N)sc2c1CCCCC2	RTF Ca sens act 30
Cn1c(Cn2c(=O)sc3ccccc32)nnc1SCC(=O)NC1CCCC1	LANA-H2A inh 17
CCN1C[C@@H]2[C@@H]3C(=O)N(C)C(=O)[C@@H]3[C@](CC)(C1=O)N2C(=O)c1ccc(Cl)cc1	none (no result: LANA-H2A inh)
O=C(CN1C(=O)COc2ccccc21)NCc1ccc(C(=O)O)cc1	none
CCOc1cc(C2C3=C(CCCC3=O)Nc3nc(C(=O)OC)nn32)ccc1OC (stereo not given)	LANA-H2A inh 19.6
Cc1ccccc1C(=O)NNc1ncnc2c1cnn2C	LANA-H2A inh 26
Cc1ccc(C(=O)NC(=C(Cl)Cl)S(=O)(=O)c2ccccc2)cc1	LANA-H2A inh 14.3
CC(C)CC(=O)Nc1nnc(CSCc2ccc(F)cc2)s1	LANA DNA inh 75
CCOC(=O)C1(C(=O)OCC)C(C(=O)c2ccccc2)C1c1ccccc1 (stereo not given)	none (no result: LANA-H2A inh)
Cc1ccc(S(=O)(=O)c2cc(Nc3ccccc3)ccc2O)cc1	none
CCOC(=O)C(C(=O)OCC)c1cc(Br)c2noc3c2c1C(=O)c1ccccc1-3	RTF Ca sens act 96.0
COc1cc(CC(=O)OCC(=O)c2ccc(F)cc2)cc(OC)c1OC	none
O=C1c2cccc3c([N+](=O)[O-])ccc(c23)C(=O)N1O	Keap1 Nrf2 FP 20
COc1ccc(N2N=NN(C(C)C)C2=C(Cl)c2nnnn2-c2ccc(OC)cc2)cc1	none (no result: LANA-H2A inh)
Cc1csc(CCc2nc(C)cs2)n1	LANA-H2A inh 8.4
COC(=O)c1ccc(C(=O)OC)c(NC(=O)COC(=O)C2CC2C)c1 (stereo not given)	LANA-H2A inh 21
CCc1ccc(/C=C2\SC(=S)N(CCCC(=O)Nc3ccccn3)C2=O)cc1	RTF Ca sens act 36.5
CN(C)S(=O)(=O)c1ccc(NC(=O)N2CCN(c3cccc(C(F)(F)F)c3)CC2)cc1	none
CCN1CCN(C(CNS(=O)(=O)c2ccc(OC)cc2)c2cccnc2)CC1 (stereo not given)	LANA-H2A inh 14
N#CCCN(NC(=O)OCc1ccccc1)C(=O)OCc1ccccc1	none (no result: LANA-H2A inh)
Cc1ccc(N2C(=O)c3cccc4c(N)ccc(c34)C2=O)c2cccnc12	RTF Ca sens act 754
